Measurements as given in PubChem BioAssay AID488890 (Southern Research Specialized Biocontainment Screening …, 2010).
In all, about 320,000 compounds went through this assay and about 1,300 (0.41%) were called active. About 3% were inconclusive and are not listed. The rule behind the calls is not given here. Not all results are given here. Entries with a potency or affinity are not part of this list.

assay: growth inhibition of non-replicating M. tuberculosis (AID 488890); settings: Mycobacterium tuberculosis non-replicating, at 25 µM, stronger effect = higher value;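 note: plate controls were DMSO cells for no effect and high antibiotic wells for full effect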

Compared with `O=C1CN(C(=O)c2cccc(Br)c2)c2ccccc2N1`, `O=C1CN=C(c2ccccc2)c2cc(Cl)ccc2N1` is higher in inhibition: -8.78% for the first, 5.86% for the second.

Going from `Cc1nnc(NC(=O)CCC(=O)N2CCN(CCOc3cccc4ccccc34)CC2)s1` to `Cc1ccc(C2(C)NC(=O)N(CC(=O)N(C)CC(=O)Nc3cccc4ccccc34)C2=O)cc1` (configuration not stated), the inhibition falls from 16.7% to 7.1%.

Going from `CCCCOC(=O)Nc1cc(C(=O)OC)ccc1C(=O)OC` to `CCOC(=O)Nc1nc2ccccc2s1`, the inhibition falls from 18.2% to -2.43%.

Going from `N#Cc1ccc(OCC(=O)Nc2nc(-c3ccncc3)cs2)cc1` to `O=C(COC(=O)c1ccc(Br)o1)Nc1nc2ccccc2s1`, the inhibition rises from 10% to 71.5%.

Going from `Cc1c([N+](=O)[O-])c([N+](=O)[O-])nn1CC(=O)NCc1cccnc1` to `Nc1c(C(=O)OCC(=O)NCc2ccccc2)[nH]c(=O)[nH]c1=O`, the inhibition falls from 6.05% to -9.15%.

Going from `Cn1c(=O)c2c(SCCN3CCOCC3)nc(C3CCCC3)nc2n(C)c1=O` to `CC(C)(O)C#Cc1ccc(CN2CCN(C3CCCCC3)C(CCO)C2)s1` (configuration not stated), the inhibition falls from 19.1% to 11.2%.

Compared with `COc1cc(C(=O)N/N=C/c2ccsc2C)cc(OC)c1OC`, `CCOc1ccc(C(=O)N/N=C/c2cc([N+](=O)[O-])cs2)cc1` is higher in inhibition: 0.65% for the first, 69.5% for the second.

First: CCOc1ccc(CC(=O)OCc2cc(=O)n3cc(Br)ccc3n2)cc1
Second: COc1ccc(CC(=O)OCc2cc(=O)n3cc(Br)ccc3n2)cc1OC
The inhibition of the first is higher: 50.5% for the first, 13.9% for the second.

Compared with `Cc1onc(-c2ccccc2)c1C(=O)OCc1nnc(-c2ccc([N+](=O)[O-])cc2)o1`, `O=C(OCc1nnc(-c2ccccc2)o1)c1ccc([N+](=O)[O-])o1` is higher in inhibition: 48% for the first, 64.9% for the second.

Compared with `CCOC(=O)c1ccc(Cn2c(-c3ccccc3)nnc2-c2ccccc2)o1`, `CCOC(=O)c1cccc(COC(=O)c2cccc(-c3nnc(-c4ccccc4)o3)c2)c1` is higher in inhibition: 11.2% for the first, 18.4% for the second.

Going from `O=C(OCc1nnc(-c2ccccc2)o1)c1cccnc1Cl` to `O=C(OCc1nnc(-c2ccccc2)o1)c1ccccc1`, the inhibition rises from 6.83% to 73.8%.

Compared with `CC(=O)OCc1nc2ccccc2s1`, `Nc1ccc(C(=O)OCc2nc3ccccc3s2)cc1` is higher in inhibition: -0.84% for the first, 68.4% for the second.

Going from `Cc1cc(C(=O)CSc2nc3ccc(Cl)cc3[nH]2)c(C)n1Cc1ccco1` to `Cc1oc(-c2cccc(Cl)c2)nc1CN1CCCC(C(=O)NCc2ccco2)C1` (configuration not stated), the inhibition rises from 13.9% to 22.8%.

Compared with `COc1ccc(CN2C(=O)c3cccnc3C2Nc2ccc(C)cc2)cc1` (configuration not stated), `CCOc1cc(-c2sc(Nc3ccc(CC)cc3)n[n+]2-c2ccccc2)ccc1OC` is higher in inhibition: 27% for the first, 63.8% for the second.

First: CN(CC(=O)NCc1ccccc1Cl)S(=O)(=O)c1ccc2c(c1)n(C)c(=O)c(=O)n2C
Second: COc1ccc(N(CC(=O)Nc2ccccc2C)S(=O)(=O)c2c(C)[nH]c(=O)[nH]c2=O)cc1
The inhibition of the first is lower: -4.13% for the first, 8.99% for the second.

Going from `CCOC(=O)CC(=O)COc1nc2cc3c(nc2o1)CCCC3` to `Cc1nc2ccccc2nc1OCC(=O)Nc1cc(C(F)(F)F)ccc1N1CCOCC1`, the inhibition rises from -11.4% to 5.99%.

Going from `NCCCC[C@H](NC(=O)C1CCNCC1)c1nnc(CN)o1` to `CCCOc1ccc(N2CC(C(=O)NC(C)C)CC2=O)cc1` (configuration not stated), the inhibition rises from -30.9% to -9.57%.

First: CCC/C(=C1/c2ccccc2C(=O)N1c1ccccc1)c1cnc(OC)nc1
Second: O=C1O/C(=C/c2ccccc2)c2ccccc21
The inhibition of the first is higher: 24.1% for the first, -7.13% for the second.

First: COc1ccc(CN2CCN(c3ccccc3OC)CC2)cc1OC
Second: COc1ccc(C2=NCC(=S)Nc3ccc(Cl)cc32)cc1OC
The inhibition of the first is higher: -6.29% for the first, -21% for the second.

First: COc1ccc(C2=NOC(C(=O)N(C)Cc3ccccc3)C2)cc1 (configuration not stated)
Second: COc1ccc(NC(=O)Nc2ccccc2F)c(C)c1
The inhibition of the first is higher: 48.3% for the first, 20.6% for the second.

Compared with `O=C(c1ccc(F)cc1)C(Cc1ccccc1)N1CCCCC1` (configuration not stated), `CC(C)NC(=O)Cn1c(SCC(=O)c2ccc(F)cc2)nc2ccccc21` is lower in inhibition: 63.6% for the first, 7.83% for the second.

Compared with `Cc1cc(=O)n2ccsc2n1`, `Cc1ccn2c(=O)cc(C)nc2c1` is higher in inhibition: 0.97% for the first, 4.9% for the second.

First: CCOc1ccc(N(CC(=O)N2CCN(c3ccc(F)cc3)CC2)S(=O)(=O)c2c(C)noc2C)cc1
Second: CCc1ccc(NS(=O)(=O)c2cc3c4c(c2)CCN4C(=O)CC3)cc1
The inhibition of the first is higher: 21.6% for the first, 1.05% for the second.

Compared with `COC(=O)CSc1nnc(-c2ccccc2OC)o1`, `Cn1nc([N+](=O)[O-])nc1Sc1nnc(-c2ccccc2)o1` is higher in inhibition: 77.4% for the first, 78% for the second.

Going from `CCC(=Nc1ccc2c(c1)CCC2)c1c(O)n(C)c(=O)n(C)c1=O` to `CCC(=Nc1cccc(C(F)(F)F)c1)c1c(O)n(C)c(=O)n(C)c1=O`, the inhibition falls from 7.71% to -2.54%.

Compared with `COc1cccc(OC)c1C(=O)OCC(=O)N1CC(C)CC(C)C1` (configuration not stated), `CCN(CC)CCOC(=O)/C=C/c1ccccc1OC` is higher in inhibition: -15.5% for the first, -10.5% for the second.

Compared with `Cc1nnc(C)n1/N=C/c1c(O)ccc2ccccc12`, `Cc1nc2ccccc2c(=O)n1/N=C/c1c(O)ccc2ccccc12` is higher in inhibition: 3.2% for the first, 40.6% for the second.

Going from `Fc1cccc(Nc2cc(-n3cccn3)ncn2)c1` to `COc1ccc(C)cc1Nc1n[n+](-c2ccccc2)c(-c2ccc(SC)cc2)s1`, the inhibition rises from 21.4% to 76.9%.

Going from `CN(Cc1cccs1)S(=O)(=O)c1ccc(Cl)cc1F` to `CN(C)/C=C1/OC(=O)C(C#N)=C1c1ccc(Cl)cc1`, the inhibition falls from 44.2% to -0.58%.

First: Oc1oc(-c2ccco2)nc1C=Nc1ccccc1
Second: Cc1ccc(N=Cc2nc(-c3ccco3)oc2O)cc1
The inhibition of the first is lower: 17% for the first, 73.2% for the second.

First: Oc1cc2c(cc1CN1CCN(c3ncccn3)CC1)OCO2
Second: O=C(CN1C(=O)C(=O)N(CCC2=CCCCC2)C1=O)Nc1ccc(F)cc1F
The inhibition of the first is lower: 8.73% for the first, 8.84% for the second.

Going from `C=CCNc1oc(-c2cccs2)nc1C#N` to `N#Cc1nc(-c2cccs2)oc1NCc1ccccc1`, the inhibition rises from -2.7% to 29.7%.

Going from `CC1CCCC(NS(=O)(=O)c2cc3c(cc2Cl)NC(=O)CO3)C1C` (configuration not stated) to `CNS(=O)(=O)c1ccc(-c2ccc(C=C3C(=O)NC(=O)NC3=O)o2)cc1`, the inhibition falls from 31.5% to -1.77%.

Compared with `COc1cc(/C=C/[N+](=O)[O-])ccc1OC(=O)c1cc2ccccc2oc1=O`, `CCCCn1c(N)c(N(CC(C)C)C(=O)c2ccc(-c3ccc(Cl)cc3)o2)c(=O)[nH]c1=O` is higher in inhibition: 37.8% for the first, 74.7% for the second.

Compared with `CN=C1NN=C(c2cc(C)n(-c3ccc(Cl)cc3)c2C)CS1`, `Cc1cc(C2=NNC(=NC3CC3)SC2)c(C)n1-c1c(C)n(C)n(-c2ccccc2)c1=O` is lower in inhibition: 14.6% for the first, 4.63% for the second.

Going from `Cc1[nH]c(=O)[nH]c(=O)c1/C=C/C(=O)O` to `NS(=O)(=O)c1ccc(-c2ccc(C=C3C(=O)NC(=O)NC3=O)o2)cc1`, the inhibition rises from -4.51% to 2.79%.
